# According to PubChem BioAssay AID1259343 (VanderVen Lab, College of Veterinary Medicine, Cornell …, 2017):
# Screen size: about 6,200 compounds; about 2,900 (47%) were called active. So high a share suggests a set chosen from earlier hits. This is one part of the list. A number with no mark means an inactive call. No stated cut-off is given here; in the data, active means inhibition above about 50%; inactive means the rest. Where a SMILES comes first, the peptide text is derived from it. [ ]: non-standard residue; d: D form. Orn = NCCC[CH](N)C(=O)O
# Experiment: Mycobacterium tuberculosis growth inhibition, primary screen (AID 1259343)
# Conditions: inhibition: at 10 µM, stronger effect = higher value; outcome: 10 uM
row,SMILES,inhibition
1,CCc1ccc(C(O)c2ncc(-c3cccc(C)c3)[nH]2)cc1 (configuration not stated),56.7% (active)
2,CN(C1CCCCC1)S(=O)(=O)c1ccc(Br)cc1Cl,-4.67%
3,c1cc(NC2CCCCCC2)c2cccnc2c1,9.23%
4,Cc1ccc(C(=O)Nc2ccc(OCC#N)cc2)cc1C,22%
5,CCCc1ccc(C(O)c2ncc(-c3cccc(C)c3)[nH]2)cc1 (configuration not stated),19.5%
6,Cc1ccc(CC(SCc2ccccc2)C(=O)O)cc1C (configuration not stated),57.4% (active)
7,CNC(=O)C1CCN(C(=O)COc2ccc(Oc3ccc(C)cc3)cc2)CC1,-12.7%
8,O=c1oc2c(c(O)c1-c1ccccc1)-c1ccccc1CC2,81% (active)
9,COc1ccc2nc(-n3nc(C)cc3NC(C)=O)sc2c1,86% (active)
10,Cc1cc(C)n(-c2nc3c(c(=O)n2CC(=O)NC2CCCC2)CCCC3)n1,88.4% (active)
11,Cc1nc(SCC(=O)C23CC4CC(CC(C4)C2)C3)nc(C)c1C,45%
12,O=C(OC1CCCC1)c1ccc(NC(=O)C2COCCO2)cc1 (configuration not stated),84.8% (active)
13,O=C1CC(c2ccccc2)CC(=O)C1S(=O)c1ccc(Cl)cc1 (configuration not stated),58.1% (active)
14,COc1ccc(O)c(C=Nn2c(C)csc2=NC(C)C)c1,34%
15,N#Cc1cccc(COc2ccc(NC(=O)C3CCCO3)cc2F)c1 (configuration not stated),91.9% (active)
16,COc1ccc(-c2nnc(CSC(=S)N3CCCC3)o2)cc1,84.2% (active)
17,COC(=O)c1ccc(CN(Cc2ccc(OC)cc2)C2CC2)o1,54.7% (active)
18,COC(=O)CCn1c(=O)c2c(nc3n(CCc4ccccc4)c(C)cn23)n(C)c1=O,2.78%
19,CN(Cc1ccsc1)Cc1cc(-c2ccccc2)no1,53.4% (active)
20,CCOc1ccc(Nc2cncc(Cl)n2)cc1,72.5% (active)
21,Cc1ccc(CNC(=O)c2c[nH]c3c(c(C)nn3-c3ccccc3)c2=O)cc1,49.8%
22,CN(CC1Cc2ccccc2O1)C(=O)c1cc(COc2ccc3ncccc3c2)on1 (configuration not stated),35.5%
23,COCCCNC(=O)CSc1nnc(Nc2ccccc2Cl)s1,80.1% (active)
24,CCN1CCc2c(sc(NC(=O)c3ccccc3)c2-c2nc3ccccc3s2)C1,100% (active)
25,CN(C)C=Nc1nc(-c2ccccc2)c(-c2ccccc2)s1,15.9%

row,SMILES,inhibition
1,O=C(Nc1ccc(F)cc1F)C1CCN(C(=O)c2cccnc2)CC1,85.7% (active)
2,COc1ccc(C)cc1NC(=O)N1CCN(CCCOC(c2ccc(Cl)cc2)c2ccc(Cl)cc2)CC1,-0.67%
3,CCCSc1nnc(-c2c(Cl)c(CC)nn2C)s1,52.5% (active)
4,C=CCC1SC(=NN=Cc2cccs2)NC1=O (configuration not stated),22.9%
5,O=c1c(NCc2ccc(F)cc2)nccn1Cc1ccc(Cl)cc1,96.5% (active)
6,CCCSc1n[nH]c(=S)s1,-46%
7,O=C(Nc1ccc(Cl)c(Cl)c1)Nc1cc(C(F)(F)F)c[nH]c1=O,9.25%
8,Cc1csc2nc(O)c(C(=O)NCc3ccc(F)cc3)c(=O)n12,74.4% (active)
9,COCC(=O)Nc1ccccc1-c1ccc(C(C)C)cc1,48.2%
10,C(=Nn1c(-c2cccs2)csc1=Nc1ccccc1)c1ccccn1,-1.25%
11,O=C(O)c1ccc(COc2cccc(Cl)c2)s1,81.8% (active)
12,O=C(Nc1cccc(-c2cccc(Cl)c2)c1)C1CCN(C(=O)c2ccccc2)CC1,85.9% (active)
13,Cc1cccc(-c2ncc(CNCCCc3ccccc3)cn2)c1,24.1%
14,Nc1nc(-c2ccc(Oc3ccccc3)cc2)cs1,17.5%
15,C=CCSc1nc(N)c(C#N)c(CC)c1C#N,58.6% (active)
16,c1coc(-c2nnc(SCc3nnc(-c4cccs4)o3)o2)c1,-25.9%
17,Cc1ccc(NC(=O)c2csc(NS(=O)(=O)c3cccs3)n2)cc1F,28.6%
18,CCOC(=O)N1CCC(NS(=O)(=O)CCCOc2ccc(F)cc2)CC1,45%
19,CC(C)C(=O)N1CCC(NC(=O)c2cc(C3CC3)on2)CC1,-6.02%
20,O=C(c1c(-c2ccc(Br)cc2)c2ccccc2[nH]c1=O)C(F)(F)F,18.7%
21,O=C(COCc1ccccc1)N(Cc1ccccc1)Cc1nc2cc(Cl)ccc2o1,-20.6%
22,O=c1oc(-c2ccco2)nc2ccc(Br)cc12,41.6%
23,NC(COCc1ccccc1)c1csc(Nc2ccc(C(F)(F)F)cn2)n1 (configuration not stated),66.5% (active)
24,Cc1ccc(-c2ncc(C(=O)NC(C)C)s2)c(C)c1,61.8% (active)
25,N#CCOc1ccc(NC(=O)CCOc2ccc(F)cc2Cl)cc1,81.4% (active)

row,SMILES,inhibition
1,COc1cccc(-n2nnc3c(SCc4cccnc4)ncnc32)c1,74.8% (active)
2,O=C(Cn1ncc(Cl)c(Cl)c1=O)Nc1ccc2ccccc2c1,11%
3,Clc1ccc(-c2noc(COc3ccc4c(c3)OCO4)n2)cc1,18.1%
4,NC(=O)C1(N2CCCCC2)CCN(c2nc(-c3ccc(Cl)cc3Cl)cs2)CC1,-20.2%
5,Cc1ccc(-c2nnn(CC(=O)N3CCCCCC3)n2)cc1,15.3%
6,C=CCN(CC=C)C(=O)CSc1nc(N)cc(=O)[nH]1,-27.6%
7,O=C1CC(C(=O)NCc2ccccc2Cl)c2ccc(F)cc2N1 (configuration not stated),87.3% (active)
8,COc1c(C)cc(C(=O)C2CCCN(Cc3cnc(SC)nc3)C2)cc1C (configuration not stated),47.7%
9,CCCCS(=O)(=O)NCC1CCCCC1,25.9%
10,CC(C)C(C)NC(=O)Nc1nc(-c2ccccc2)ns1 (configuration not stated),83.1% (active)
11,C=CCN(C(=O)c1ccc(-c2ccc3c(c2)OCCO3)s1)C1CCCCC1,45.7%
12,CCCc1cc(=O)[nH]c(-n2nc(C)cc2NC(=O)c2cccc(C(F)(F)F)c2)n1,91.4% (active)
13,O=C(Nc1ccc(N2CCN(C(=O)c3ccc(-c4cccc(Cl)c4)s3)CC2)nc1)c1ccco1,38.5%
14,CCCCCCOc1ccc(C(=O)NNS(=O)(=O)c2ccc(C(=O)OC)cc2)cc1,94.8% (active)
15,CC(Cl)C(=O)N1CCC(Cc2ccc(C(F)(F)F)cc2)CC1 (configuration not stated),90.3% (active)
16,Cc1cccc(CN(CCN2CCOCC2)Cc2ccc(C(O)(c3cccc(F)c3)c3cccc(F)c3)o2)c1,17.9%
17,O=C1C(=O)N(C2CCCC2)C(=O)N1CC1CCCCC1,-11.3%
18,COc1cccc(C(=O)Nc2ccc(S(=O)(=O)C(F)F)cc2)c1,-1.65%
19,CC(OC(=O)c1ccc(OCc2ccccc2)cc1)c1nnc(-c2ccccc2)o1 (configuration not stated),26.8%
20,CCN(Cc1ccccc1)C(=O)c1ccc(-c2ccccc2)nc1N1CCOCC1,20.4%
21,Cc1ccc(CSc2nc(CC(=O)NC(C)C)cs2)cc1,69.6% (active)
22,CC(=O)c1cc(Cl)ccc1OCC(=O)Nc1ccc(C)cc1Br,29.6%
23,CCOc1ccc(OCCCOc2ccc([N+](=O)[O-])cc2)cc1,23%
24,CSCCCNC(=S)Nc1ccc(N2CCOCC2)cc1,20.7%
25,CCc1cc(=O)[nH]c(-n2nc(C)cc2NC(=O)Cc2ccc(OC)c(OC)c2)n1,48%

row,SMILES,inhibition
1,Cc1ccc2oc(-c3ccc(C)c(N)c3)nc2c1,37.6%
2,COc1ccc(C=NOCc2ccc(Cl)c(Cl)c2)c(OC)c1,32.8%
3,CC(C)(C)C(=O)C=c1[nH]c(=O)c(=Cc2c(F)c(F)c(F)c(F)c2F)s1,101% (active)
4,NC(=S)c1cc2ccccc2oc1=O,101% (active)
5,CN(C)[C@@H]1C(=O)C(C(N)=O)=C(O)[C@@]2(O)C(=O)C3=C(O)c4c(O)cccc4[C@@](C)(O)[C@H]3C[C@@H]12,60.8% (active)
6,CNc1snc(C)c1C(=O)OCc1ccc(-n2cccn2)cc1,50.2% (active)
7,COc1ccccc1OCCCCOc1ccc(I)cc1,91.3% (active)
8,S=c1[nH]c(-c2ccccc2)c(-c2ccccc2)[nH]1,18.6%
9,CN(C)C(=S)SSC(=S)N(C)C,102% (active)
10,CC(c1nc(-c2cccs2)no1)N1CCC(c2ccccc2)CC1 (configuration not stated),-41.5%
11,CC1(C)CC2CC(C)(CN2C(=S)NC(=O)c2cccs2)C1 (configuration not stated),96.2% (active)
12,FC1(F)Oc2ccc(NCc3nc(-c4ccsc4)no3)cc2O1,48.7%
13,COC(=O)CCc1c(C)nn(-c2nc(C)c(C)c(=O)[nH]2)c1C,101% (active)
14,CC(CNC(=O)CCc1nnc(CCC2CCCCC2)o1)c1ccccc1 (configuration not stated),57.9% (active)
15,CC1NC(=S)N(c2ccc(C(C)C)cc2)C1=O (configuration not stated),95.8% (active)
16,COc1ccc(CC2CCN(C(=O)Nc3cccc(F)c3)CC2)cc1,74.8% (active)
17,O=C(/C=C/c1cccc([N+](=O)[O-])c1)n1cnc2ccccc21,96.9% (active)
18,CC(C)CC1NC(=O)C(CCCN)NC(=O)C(C(C)C)NC(=O)C2CCCN2C(=O)C(Cc2ccccc2)NC(=O)C(CC(C)C)NC(=O)C(CCCN)NC(=O)C(C(C)C)NC(=O)C2CCCN2C(=O)C(Cc2ccccc2)NC1=O (configuration not stated) (cyclo(FPV[Orn]LFPV[Orn]L); configuration not given here),46.4%
19,CCCSc1ncccc1C(=O)Nc1ccc(-c2ccccc2)cc1,89.9% (active)
20,CCc1c(C)nc(-n2nc(C)cc2NC(=O)c2ccc(OC)cc2OC)[nH]c1=O,-4.11%
21,CCOC(=O)CSc1ncnc2c1nnn2-c1ccc(OC)cc1,3.35%
22,CCOc1ccc(OCCCOc2ccc(CC)cc2)cc1,-34%
